# PubChem BioAssay (NCI)
# This is part of a sample that, as a whole, favours compounds with a hit. Of some 83,000 tested, about 20% had one in any assay.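 Step 1: grow cells in 96-well plates. Step 2: add test compound at a single concentration. Step 3: incubate 48 h. Step 4: record percent growth.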 Values without a mark were called inactive. The source made the active and inactive calls. The calls were made as follows: active = growth percent below 10; inactive = the rest.
# How the values were obtained:
# Assay in all cases: NCI-60 one-dose screen, 48 h (100 = growth as untreated, 0 = no growth, -100 = all killed)
# Conditions in all cases: 10 µM unless noted
# SK-MEL-2 melanoma = system: SK-MEL-2 melanoma
# EKVX NSCLC = system: EKVX NSCLC
# SN12C renal = system: SN12C renal
# UO-31 renal = system: UO-31 renal
# TK-10 renal = system: TK-10 renal
# ACHN renal = system: ACHN renal
# CAKI-1 renal = system: CAKI-1 renal
# A498 renal = system: A498 renal
# CCRF-CEM leukemia = system: CCRF-CEM leukemia
# MOLT-4 leukemia = system: MOLT-4 leukemia
Compound,growth (SK-MEL-2 melanoma),growth (EKVX NSCLC),growth (SN12C renal),growth (UO-31 renal),growth (TK-10 renal),growth (ACHN renal),growth (CAKI-1 renal),growth (A498 renal),growth (CCRF-CEM leukemia),growth (MOLT-4 leukemia)
CCCCCCN(CCCCCC)CC(O)c1cccc2ccc(Cl)cc12 (centres undefined),46.6%,77.2%,72.8%,47.9%,79.2%,50.8%,25.3%,67.3%,67.6%,37.8%
C=C1C(=O)O[C@H]2[C@H]1CC/C(COC(=O)NCc1ccc(Cn3c(=O)sn(CCCCl)c3=O)cc1)=C\CC[C@@]1(C)O[C@@H]21,49%,57.1%,18.5%,11%,-65.2% (active),-57.7% (active),27.7%,104%,-38% (active),-31.7% (active)
N#Cc1c(NC(=O)c2cccc(C(F)(F)F)c2)sc2c1CCC(=O)C2,-0.134% (active),14.7%,4.55% (active),-100% (active),-5.21% (active),-93.8% (active),-85.3% (active),94.6%,6.89% (active),3.86% (active)
C=C1C(=O)O[C@H]2[C@H]1CC/C(COC(=O)/C=C\C(=O)NCc1ccc(Cn3c(=O)sn(-c4ccc(Cl)cc4)c3=O)cc1)=C\CC[C@@]1(C)O[C@@H]21,-64.7% (active),-74.8% (active),-96.1% (active),-100% (active),-85.1% (active),-100% (active),-69.9% (active),-15.8% (active),-22.9% (active),-36.7% (active)
CCCCCCNCc1cc(C(C)(C)C)cc(CNCCCCCC)c1O,-7.07% (active),-47.9% (active),-42.2% (active),-80.7% (active),-80.4% (active),-84.2% (active),16.7%,-7.12% (active),-10.4% (active),-14.8% (active)
CC(C)n1nc(C#Cc2cccc(O)c2)c2c(N)ncnc21,-76.9% (active),-27.1% (active),-44.3% (active),-63.4% (active),-87.4% (active),-47.3% (active),-66.8% (active),-84.9% (active),-21% (active),-36.1% (active)
O=C1N/C(=N/O)S/C1=C/c1cn(-c2ccccc2)nc1-c1ccccc1,100%,87.7%,96.1%,57.5%,108%,100%,77.2%,85.6%,91.6%,91.9%
COc1ccc(/C=C2\COc3ccc(O)c(O)c3C2=O)c(OC)c1,90.7%,85.3%,33%,34.5%,22.5%,56.2%,36.6%,114%,4.18% (active),7.29% (active)
c1ccc(-c2oc3ccccc3c2-c2ccccc2)cc1,92.9%,96.6%,92.2%,86.4%,110%,97.3%,69.4%,89.9%,86.1%,54.9%
CC1(C)N=C(N)N=C(N)N1c1cccc(CN)c1,99.8%,83.9%,91.3%,66.8%,101%,100%,89.2%,98%,96.5%,95.1%
C=C(C)[C@@H]1CC[C@]2(C(=O)NCC(=O)O)CC[C@]3(C)[C@H](CC[C@@H]4[C@@]5(C)Cc6c([nH]c7ccccc67)C(C)(C)[C@@H]5CC[C@]43C)[C@@H]12,92.4%,84.7%,72.2%,55.4%,103%,87.4%,78.5%,77.2%,72.8%,78.4%
CS(=O)(=O)c1ccc(-c2nc3cc(Cl)ccc3n2CC(=O)NO)cc1,88.2%,99.4%,95%,82.4%,112%,93.7%,93.6%,101%,93.8%,94.2%
N=c1ccn2c(n1)OC1C(O)C(CO)OC12 (centres undefined),46.5%,85.5%,34.9%,-3.93% (active),51.3%,-15.9% (active),-14.4% (active),74.7%,–,108%
